According to PubChem BioAssay (EPA / NIEHS):
Active and inactive are the calls of the source. Rule for the calls: active = hit-call score of the fitted dose curve at least 0.9, where 1 is the maximum; inactive = score below 0.9.

Experiments:
[1] = ATG_ISRE_CIS: Attagene CIS-FACTORIAL HepG2 Assay for human Interferon Regulatory Factor 1 (IRF1) binding to an Interferon-Stimulated Response Element (ISRE) (AID 2282948); conditions: HepG2 ISRE cis-reporter (Attagene), mRNA transcription readout; actives raise or lower the signal
Outline: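 Cell-based cis-reporter assay; HepG2; 24 h exposure; reporter mRNA by RT-PCR plus capillary electrophoresis fluorescence; activity in either direction scored relative to DMSO.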

[2] = ATG_M_32_CIS: Attagene CIS-FACTORIAL HepG2 Assay for M32 Transcription Factor (Internal Marker) (AID 2282949); conditions: HepG2 Attagene cis-factorial M32 reporter, mRNA; actives raise or lower the signal;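 note: background control marker of the multiplexed CIS panel rather than a real target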
Outline: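 Following 24 h chemical exposure of HepG2 cells transiently expressing cis-promoter reporter constructs, reporter transcript levels were determined by RT-PCR with fluorescent labelling and capillary electrophoresis, then fitted bidirectionally against DMSO.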

[3] = ATG_M_06_CIS: Attagene CIS-FACTORIAL HepG2 Assay for M06 Transcription Factor (Internal Marker) (AID 2282950); conditions: HepG2 Attagene CIS-FACTORIAL M06 internal marker reporter; actives raise or lower the signal
Outline: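 Internal background marker within multiplexed cis-reporter HepG2 system. Cells transiently transfected, dosed 24 h; reporter mRNA measured by RT-PCR, HpaI digestion and capillary electrophoresis. Bidirectional fit relative to DMSO.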

[4] = target: Hypoxia-inducible factor 1-alpha (Homo sapiens) (UniProt Q16665); experiment: ATG_HIF1a_CIS: Attagene CIS-FACTORIAL HepG2 Assay for human Hypoxia Inducible Factor 1 (HIF1A) (AID 2282951); conditions: HepG2 Attagene cis-factorial HIF1a reporter transcription; actives raise or lower the signal
Outline: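 Cis-element reporter constructs were transiently transfected into HepG2 cells, which were treated for 24 h; reporter RNA was reverse-transcribed, amplified, labelled and resolved by capillary electrophoresis.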

[5] = target: Hepatocyte nuclear factor 6 (Homo sapiens) (UniProt Q9UBC0); experiment: ATG_HNF6_CIS: Attagene CIS-FACTORIAL HepG2 Assay for human Hepatocyte Nuclear Factor 6 (HNF6) (AID 2282952); conditions: HepG2 Attagene cis-factorial HNF6 reporter transcription; actives raise or lower the signal
Outline: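 HepG2 cells transiently transfected with cis-element-driven multiple reporter transcription units, dosed 24 h; reporter mRNA quantified by RT-PCR, FAM primer extension, HpaI digestion and capillary electrophoresis; bidirectional fit versus DMSO baseline.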

[6] = target: Heat shock factor protein 1 (Homo sapiens) (UniProt Q00613); experiment: ATG_HSE_CIS: Attagene CIS-FACTORIAL HepG2 Assay for human Heat Shock Transcription Factor 1 (HSE) (AID 2282953); conditions: HepG2 HSE cis-reporter, Attagene RNA transcription; actives raise or lower the signal
Outline: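 HepG2 cells transfected with cis-promoter reporter units sensing endogenous transcription factor activity; reporter mRNA quantified 24 h post-dose by RT-PCR and capillary electrophoresis of 6-FAM-labelled products. Bidirectional fitting against DMSO.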

[7] = ATG_MRE_CIS: Attagene CIS-FACTORIAL HepG2 Assay for human Metal Responsive Element (MRE) (AID 2282954); conditions: HepG2 MRE cis-reporter transcription, Attagene multiplex; actives raise or lower the signal
Outline: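 Fluorescent reporter fragments separated by capillary electrophoresis give mRNA induction for the MRE unit after 24 h treatment of transfected HepG2 cells. Endogenous transcription-factor activity is read; DMSO serves as negative control and baseline.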

[8] = ATG_PBREM_CIS: Attagene CIS-FACTORIAL HepG2 Assay for human Phenobarbital-responsive Enhancer Module (PBREM) (AID 2282955); conditions: HepG2 PBREM cis-reporter, Attagene multiplexed transcription; actives raise or lower the signal
Outline: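 Multiplexed cis-reporter readout in human hepatoma HepG2 cells; PBREM-regulated transcript quantified after 24 h exposure by fluorescent RT-PCR fragment analysis. Signal changes up or down fitted relative to DMSO.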

[9] = target: Paired box protein Pax-6 (Homo sapiens) (UniProt P26367); experiment: ATG_Pax6_CIS: Attagene CIS-FACTORIAL HepG2 Assay for human Paired Box 6 (PAX6) (AID 2282956); conditions: HepG2 CIS-FACTORIAL PAX6 reporter transcription, RNA readout; actives raise or lower the signal
Outline: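 Multiplexed cis-reporter HepG2 system; 24 h treatment; reporter mRNA read by RT-PCR/CE fluorescence; bidirectional fit vs DMSO.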

[10] = ATG_PXRE_CIS: Attagene CIS-FACTORIAL HepG2 Assay for human Pregnane X Receptor Element (PXRE) (AID 2282957); conditions: HepG2 Attagene CIS-FACTORIAL PXRE reporter, mRNA; actives raise or lower the signal
Outline: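 HepG2 cells transiently transfected with cis-regulated multiple reporter transcription units; endogenous factor activity measured as reporter mRNA 24 h after dosing. RT-PCR, fluorescent primer extension, HpaI digestion, capillary electrophoresis; bidirectional fit versus DMSO baseline.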

[11] = ATG_PPRE_CIS: Attagene CIS-FACTORIAL HepG2 Assay for human Peroxisome Proliferator-activated Response Element (PPRE) (AID 2282958); conditions: HepG2 PPRE cis-element reporter, Attagene transcription factor profiling; actives raise or lower the signal
Outline: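 DMSO served as negative control and baseline for bidirectional curve fitting. Signal came from PPRE-regulated reporter mRNA in HepG2 cells, measured 24 h post-dosing by RT-PCR, 6-FAM primer extension and capillary electrophoresis.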

[12] = ATG_RORE_CIS: Attagene CIS-FACTORIAL HepG2 Assay for human RAR-related Orphan Receptor Element (RORE) (AID 2282959); conditions: HepG2 Attagene cis-factorial RORE reporter, mRNA; actives raise or lower the signal
Outline: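 Transfect HepG2 with MRTUs; treat 24 h; extract RNA; RT with oligo(dT); PCR with reporter-specific primers; 6-FAM primer extension; HpaI digest 2 h at 37 C; capillary electrophoresis. Fit vs DMSO, bidirectional.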

[13] = ATG_Sox_CIS: Attagene CIS-FACTORIAL HepG2 Assay for human SRY-box transcription factor (SOX) (AID 2282960); conditions: HepG2 Attagene cis-factorial SOX reporter, mRNA; actives raise or lower the signal
Outline: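 Fluorescence-labelled cDNA fragments from reporter transcripts, sized by CE, give the signal. Cells: HepG2, transiently transfected with cis-regulated reporter units. Exposure 24 h; DMSO negative control; bidirectional curve fitting.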

[14] = target: Transcription factor Sp1 (Homo sapiens) (UniProt P08047); experiment: ATG_Sp1_CIS: Attagene CIS-FACTORIAL HepG2 Assay for human Specificity Protein 1 (Sp1) (AID 2282961); conditions: HepG2 Sp1 cis-reporter transcription, actives raise or lower the signal
Outline: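 Chemicals are dosed onto HepG2 cells transfected with multiple cis-promoter reporter constructs, and after 24 h reporter RNA is reverse-transcribed, PCR-amplified and resolved by capillary electrophoresis for fluorescence quantitation; activity is scored up or down against DMSO.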

[15] = ATG_SREBP_CIS: Attagene CIS-FACTORIAL HepG2 Assay for human Sterol Regulatory Element Binding (SREBP) (AID 2282962); conditions: HepG2 Attagene cis-factorial SREBP reporter, mRNA; actives raise or lower the signal
Outline: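 mRNA induction of transfected cis-promoter reporters in HepG2 cells, 24 h post-dose. Detection: RT-PCR with 6-FAM-labelled products, HpaI digest, capillary electrophoresis. DMSO served as negative control and baseline.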

[16] = target: Signal transducer and activator of transcription 3 (Homo sapiens) (UniProt P40763); experiment: ATG_STAT3_CIS: Attagene CIS-FACTORIAL HepG2 Assay for human Signal Transducer and Activator of Transcription 3 (STAT3) (AID 2282963); conditions: HepG2, Attagene cis-factorial STAT3 reporter transcription; actives raise or lower the signal
Outline: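 Values derive from bidirectional fits relative to DMSO of reporter mRNA levels, measured by RT-PCR with capillary electrophoresis, in HepG2 cells carrying transiently transfected cis-regulated reporter units and exposed 24 h.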

[17] = ATG_TA_CIS: Attagene CIS-FACTORIAL HepG2 Assay for human TA Basal Promoter (AID 2282964); conditions: HepG2 Attagene CIS-factorial TA basal promoter reporter; actives raise or lower the signal
Outline: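 HepG2 cells transiently transfected with multiple reporter units under cis promoter elements, reporting endogenous transcription factor activity; this endpoint tracks the TA basal promoter as background control. Reporter mRNA after 24 h dosing measured by RT-PCR/capillary electrophoresis; bidirectional fits versus DMSO.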

[18] = ATG_TCF_b_cat_CIS: Attagene CIS-FACTORIAL HepG2 Assay for human T-Cell-Factor with beta-catenin (TCF/b-cat) (AID 2282965); conditions: HepG2 TCF/beta-catenin cis-reporter transcription, actives raise or lower the signal
Outline: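 HepG2, transient MRTU transfection, cis-element-driven reporters (endogenous TFs). 24 h compound exposure. Readout: reporter mRNA by RT-PCR + 6-FAM primer extension, HpaI digest, capillary electrophoresis. Gain/loss fit vs DMSO baseline.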

[19] = ATG_TAL_CIS: Attagene CIS-FACTORIAL HepG2 Assay for human TAL Basal Promoter (AID 2282966); conditions: HepG2 Attagene cis-factorial TAL promoter reporter; actives raise or lower the signal;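 note: background control endpoint measuring basal TAL promoter reporter mRNA not a specific factor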
Outline: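 HepG2 cells were transiently transfected with promoter-driven multiplexed reporter units and dosed for 24 h. Reporter mRNA was measured by RT-PCR with capillary electrophoresis fluorescence; bidirectional fits used DMSO as baseline, serving as a background control.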

Measured: AC50

Transcription factor Sp1 (Homo sapiens), sequence (P08047 whole entry, looked up): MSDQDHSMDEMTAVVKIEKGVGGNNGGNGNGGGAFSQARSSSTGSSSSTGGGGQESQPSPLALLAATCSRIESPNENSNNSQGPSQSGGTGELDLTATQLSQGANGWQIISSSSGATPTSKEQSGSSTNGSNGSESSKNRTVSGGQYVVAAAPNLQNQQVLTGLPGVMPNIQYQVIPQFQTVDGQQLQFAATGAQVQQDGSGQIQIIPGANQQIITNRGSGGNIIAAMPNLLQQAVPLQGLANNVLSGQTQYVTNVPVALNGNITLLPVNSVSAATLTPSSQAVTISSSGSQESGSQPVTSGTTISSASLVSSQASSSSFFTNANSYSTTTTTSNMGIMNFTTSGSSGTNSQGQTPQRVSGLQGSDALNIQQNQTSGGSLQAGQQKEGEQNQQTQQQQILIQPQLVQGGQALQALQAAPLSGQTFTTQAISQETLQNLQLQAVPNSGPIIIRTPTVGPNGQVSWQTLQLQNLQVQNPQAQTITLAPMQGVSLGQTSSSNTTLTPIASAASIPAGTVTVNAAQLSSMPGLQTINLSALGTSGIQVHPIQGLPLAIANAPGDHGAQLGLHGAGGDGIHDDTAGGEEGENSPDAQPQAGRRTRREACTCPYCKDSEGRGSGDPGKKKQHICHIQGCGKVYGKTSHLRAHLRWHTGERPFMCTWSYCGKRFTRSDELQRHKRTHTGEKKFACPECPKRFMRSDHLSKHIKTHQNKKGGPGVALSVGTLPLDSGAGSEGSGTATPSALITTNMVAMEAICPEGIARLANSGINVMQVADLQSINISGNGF
Paired box protein Pax-6 (Homo sapiens), sequence (P26367 whole entry, looked up): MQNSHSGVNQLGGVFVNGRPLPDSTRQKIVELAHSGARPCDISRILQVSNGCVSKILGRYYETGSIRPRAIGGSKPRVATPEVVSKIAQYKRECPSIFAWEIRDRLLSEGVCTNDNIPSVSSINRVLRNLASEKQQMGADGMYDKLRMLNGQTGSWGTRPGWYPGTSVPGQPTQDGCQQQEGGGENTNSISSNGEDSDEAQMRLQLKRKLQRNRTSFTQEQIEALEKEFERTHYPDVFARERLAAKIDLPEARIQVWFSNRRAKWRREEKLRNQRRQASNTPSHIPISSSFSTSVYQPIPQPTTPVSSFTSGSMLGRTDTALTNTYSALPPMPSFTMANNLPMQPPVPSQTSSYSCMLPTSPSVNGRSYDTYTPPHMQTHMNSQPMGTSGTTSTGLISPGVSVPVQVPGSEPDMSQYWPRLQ
Signal transducer and activator of transcription 3 (Homo sapiens), sequence (P40763 whole entry, looked up): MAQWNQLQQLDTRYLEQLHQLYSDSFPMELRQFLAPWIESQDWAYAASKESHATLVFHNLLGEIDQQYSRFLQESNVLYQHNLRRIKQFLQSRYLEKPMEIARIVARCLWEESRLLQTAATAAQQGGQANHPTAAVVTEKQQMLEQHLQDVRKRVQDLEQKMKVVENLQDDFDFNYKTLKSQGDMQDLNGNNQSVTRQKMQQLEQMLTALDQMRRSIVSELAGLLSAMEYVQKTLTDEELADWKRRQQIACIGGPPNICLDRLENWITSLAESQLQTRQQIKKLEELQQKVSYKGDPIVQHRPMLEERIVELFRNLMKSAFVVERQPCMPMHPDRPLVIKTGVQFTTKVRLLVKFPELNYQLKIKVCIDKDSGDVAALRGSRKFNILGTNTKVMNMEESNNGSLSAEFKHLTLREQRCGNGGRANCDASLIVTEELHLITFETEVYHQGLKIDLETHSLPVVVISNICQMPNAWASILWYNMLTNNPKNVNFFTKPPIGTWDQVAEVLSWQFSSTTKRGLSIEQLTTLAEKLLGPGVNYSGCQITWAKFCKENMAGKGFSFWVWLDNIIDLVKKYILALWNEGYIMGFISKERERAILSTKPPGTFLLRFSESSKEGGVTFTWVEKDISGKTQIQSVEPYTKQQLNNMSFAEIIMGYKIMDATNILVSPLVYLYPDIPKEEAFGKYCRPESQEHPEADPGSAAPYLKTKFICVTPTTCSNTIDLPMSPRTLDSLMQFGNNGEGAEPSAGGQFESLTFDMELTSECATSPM
Hepatocyte nuclear factor 6 (Homo sapiens), sequence (Q9UBC0 whole entry, looked up): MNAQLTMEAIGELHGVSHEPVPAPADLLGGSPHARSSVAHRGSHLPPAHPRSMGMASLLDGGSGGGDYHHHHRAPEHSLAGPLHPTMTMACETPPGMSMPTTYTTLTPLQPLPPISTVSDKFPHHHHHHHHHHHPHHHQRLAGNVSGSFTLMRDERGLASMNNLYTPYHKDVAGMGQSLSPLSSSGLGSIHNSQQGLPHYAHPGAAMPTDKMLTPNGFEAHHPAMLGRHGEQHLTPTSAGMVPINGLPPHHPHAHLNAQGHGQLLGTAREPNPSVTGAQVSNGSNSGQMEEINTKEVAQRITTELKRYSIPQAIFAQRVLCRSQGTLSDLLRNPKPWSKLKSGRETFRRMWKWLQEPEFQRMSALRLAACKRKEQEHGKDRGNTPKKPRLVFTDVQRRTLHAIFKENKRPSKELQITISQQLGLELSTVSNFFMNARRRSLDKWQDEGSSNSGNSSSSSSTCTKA
Hypoxia-inducible factor 1-alpha (Homo sapiens), sequence (Q16665 whole entry, looked up): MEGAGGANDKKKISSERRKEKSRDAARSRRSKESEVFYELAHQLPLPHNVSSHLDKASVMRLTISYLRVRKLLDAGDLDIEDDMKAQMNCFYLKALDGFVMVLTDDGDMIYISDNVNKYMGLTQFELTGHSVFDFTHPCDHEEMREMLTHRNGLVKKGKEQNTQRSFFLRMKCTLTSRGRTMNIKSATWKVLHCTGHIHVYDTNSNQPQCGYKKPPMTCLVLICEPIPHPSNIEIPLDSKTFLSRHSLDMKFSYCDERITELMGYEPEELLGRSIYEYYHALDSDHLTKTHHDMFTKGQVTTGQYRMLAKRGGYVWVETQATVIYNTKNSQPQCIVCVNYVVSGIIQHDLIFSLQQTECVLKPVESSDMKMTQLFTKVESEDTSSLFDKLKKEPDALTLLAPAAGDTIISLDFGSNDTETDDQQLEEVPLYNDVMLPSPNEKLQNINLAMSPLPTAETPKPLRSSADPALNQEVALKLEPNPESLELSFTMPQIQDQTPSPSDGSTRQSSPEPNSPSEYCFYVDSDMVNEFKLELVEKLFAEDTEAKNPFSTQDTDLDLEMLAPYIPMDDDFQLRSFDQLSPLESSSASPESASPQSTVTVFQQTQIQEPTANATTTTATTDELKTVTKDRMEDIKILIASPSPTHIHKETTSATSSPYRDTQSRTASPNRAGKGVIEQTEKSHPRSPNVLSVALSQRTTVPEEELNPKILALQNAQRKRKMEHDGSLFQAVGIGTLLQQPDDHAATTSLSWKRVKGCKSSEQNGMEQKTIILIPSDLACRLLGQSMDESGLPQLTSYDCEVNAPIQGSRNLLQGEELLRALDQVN
Heat shock factor protein 1 (Homo sapiens), sequence (Q00613 whole entry, looked up): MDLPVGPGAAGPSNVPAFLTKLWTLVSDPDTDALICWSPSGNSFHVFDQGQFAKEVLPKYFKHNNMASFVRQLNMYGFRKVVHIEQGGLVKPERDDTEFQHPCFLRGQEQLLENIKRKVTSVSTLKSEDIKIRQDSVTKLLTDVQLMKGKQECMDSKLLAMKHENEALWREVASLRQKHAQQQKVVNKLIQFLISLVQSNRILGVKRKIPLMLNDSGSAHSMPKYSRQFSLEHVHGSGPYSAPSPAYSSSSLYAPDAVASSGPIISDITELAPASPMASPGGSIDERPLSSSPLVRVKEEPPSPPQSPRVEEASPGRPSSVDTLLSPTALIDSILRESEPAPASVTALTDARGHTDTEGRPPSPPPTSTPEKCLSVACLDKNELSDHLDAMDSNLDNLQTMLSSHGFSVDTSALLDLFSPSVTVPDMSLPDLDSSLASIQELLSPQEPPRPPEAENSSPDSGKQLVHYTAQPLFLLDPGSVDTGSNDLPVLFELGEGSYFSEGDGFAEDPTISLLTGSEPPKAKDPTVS

CO[C@@H]1[C@H](OC(=O)NC(=O)CCl)CC[C@]2(CO2)[C@H]1[C@@]1(C)O[C@@H]1CC=C(C)C
active: [10] 0.293 µM | [18] 39.5 µM
inactive: all other assays above

C=CCc1ccc2c(c1)OCO2
not listed: [11] | [17]
inactive: all other assays above

CCCSC(=O)N(CCC)CCC
active: [10] 27.1 µM
not listed: [11] | [17]
inactive: all other assays above

Nc1ccc([N+](=O)[O-])cc1
not listed: [11]
inactive: all other assays above

C[N+](C)(C)CC1CO1 (centres undefined)
not listed: [8] | [17]
inactive: all other assays above

Nc1ccc(Cc2ccc(N)cc2)cc1
not listed: [17]
inactive: all other assays above

O=Cc1ccco1
not listed: [8] | [11] | [17]
inactive: all other assays above

c1ccc(C2CO2)cc1 (centres undefined)
active: [10] 34.8 µM
not listed: [8]
inactive: all other assays above

CCCCCCCCn1sccc1=O
active: [1] 17.6 µM | [5] 21 µM | [6] 16.7 µM | [7] 16.7 µM | [9] 19.1 µM | [10] 18.5 µM | [13] 18.4 µM | [14] 17 µM | [15] 14.8 µM | [18] 15.6 µM
inactive: [2] | [3] | [4] | [11] | [12] | [16] | [17] | [19]

CC(C)(OOC(C)(C)c1ccccc1)c1ccccc1
active: [1] 100 µM | [5] 100 µM | [7] 64 µM | [8] 25.3 µM | [10] 25 µM | [14] 45.4 µM | [15] 62.9 µM | [16] 100 µM | [19] 142 µM
inactive: all other assays above

COc1cc(C=O)cc2c1[C@H](COC(N)=O)[C@]1(OC(C)=O)ON2C[C@H]2[C@@H]1N2C(C)=O
active: [1] 0.54 µM | [4] 0.155 µM | [5] 9.05 µM | [6] 8.4 µM | [10] 8.47 µM | [16] 33.4 µM | [17] 0.0965 µM | [18] 0.157 µM | [19] 57.3 µM
inactive: all other assays above

CCC[CH2][Sn]([Cl])([CH2]CCC)[CH2]CCC
active: [1] 0.611 µM | [6] 0.667 µM | [7] 0.778 µM | [9] 0.678 µM | [14] 0.412 µM | [17] 0.698 µM | [18] 0.591 µM
not listed: [11]
inactive: all other assays above

CS(=O)(=O)NC(=O)c1cc(Oc2ccc(C(F)(F)F)cc2Cl)ccc1[N+](=O)[O-]
active: [10] 8.23 µM
not listed: [11] | [17]
inactive: all other assays above

Cc1ccc(N=C=O)cc1N=C=O
not listed: [3] | [6] | [11]
inactive: all other assays above

CCOc1cccc(C2(N3CCN(c4ccccc4)CC3)CCC(C)CC2)c1 (centres undefined)
not listed: [6] | [11]
inactive: all other assays above
